Measured values as given in PubChem BioAssay (Tox21).
Records with an inconclusive call do not appear. Some structures have more than one record in an assay (separate samples or runs), and their calls can disagree. The source made the active and inactive calls. Unless noted, the call rests on the fitted dose curve; in most records, active means well fitted curve in the direction sought with a large enough effect in the repeat runs; inconclusive means weak or mixed curves; inactive means no such curve, though single readings can be large; an effect the other way counts as inactive or inconclusive.

What was measured:
[1] = qHTS assay to identify small molecule antagonists of the glucocorticoid receptor (GR) signaling pathway - cell viability counter screen (AID 720693); further: nearly all actives have a fitted effect of over 55% in size
[2] = qHTS assay for identifying genotoxic compounds that show differential cytotoxicity against isogenic chicken DT40 cell lines with known DNA damage response pathways - wild type cell line (AID 743012); further: nearly all actives have a fitted effect of over 60% in size; further: potency means the concentration at half of the fitted maximal effect
Procedure, shortened: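 Endpoint: CellTiter-Glo luminescence, 30 min RT. Cells: wild type DT40, 300/well. Exposure: compounds in DMSO, 40 h, 37 C/5% CO2, after ~0.5 h pre-incubation.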

[3] = qHTS assay for identifying genotoxic compounds that show differential cytotoxicity against isogenic chicken DT40 cell lines with known DNA damage response pathways - Rev3 mutant cell line (AID 743014); further: nearly all actives have a fitted effect of over 55% in size; further: potency means the concentration at half of the fitted maximal effect
[4] = qHTS assay for identifying genotoxic compounds that show differential cytotoxicity against isogenic chicken DT40 cell lines with known DNA damage response pathways - Rad54/Ku70 mutant cell line (AID 743015); further: nearly all actives have a fitted effect of over 60% in size; further: potency means the concentration at half of the fitted maximal effect
[5] = qHTS assay to identify small molecule antagonists of the androgen receptor (AR) signaling pathway - cell viability counter screen (AID 743033; further: nearly all actives have a fitted effect of over 45% in size)
[6] = qHTS assay to identify small molecule antagonists of the androgen receptor (AR) signaling pathway using the MDA cell line - cell viability counter screen (AID 743041; further: nearly all actives have a fitted effect of over 45% in size; further: potency means the concentration at half of the fitted maximal effect)
Procedure, shortened: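 Viability read by CellTiter-Fluor fluorescence in the same wells as the antagonist screen, added after 15.5 h of a 16 h, 37C exposure. Human breast carcinoma MDA-kb2 AR-luc cells, compounds co-dosed with agonist R1881.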

[7] = qHTS assay to identify small molecule antagonists of the thyroid receptor (TR) signaling pathway - cell viability counter screen (AID 743064); further: nearly all actives have a fitted effect of over 50% in size
Procedure, shortened: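 Counter screen for cytotoxicity: compound plus T3 (1 nM final) on GH3.TRE-Luc cells, 23.5 h at 37 °C, then fluorescence viability readout with CellTiter-Fluor.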

[8] = target: Androgen receptor (Homo sapiens) (UniProt P10275); assay: qHTS assay to identify small molecule agonists of the androgen receptor (AR) signaling pathway (AID 743036; active means well fitted activation curve with a large enough effect in the signal ratio in the repeat runs, with a control signal flat, not every such curve was filed as active; the % refers to the signal ratio)
Procedure, shortened: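 In this Tox21 qHTS, 2,000 HEK293 AR-bla cells per well were incubated with compounds for 16 h at 37C and 5% CO2. Fluorescence intensity was recorded 2 h after adding LiveBLAzer B/G FRET substrate at room temperature.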

[9] = target: Androgen receptor (Homo sapiens) (UniProt P10275); assay: qHTS assay to identify small molecule antagonists of the androgen receptor (AR) signaling pathway using the MDA cell line (AID 743042; further: nearly all actives have a fitted effect of over 55% in size)
Procedure, shortened: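 Antagonist mode: compounds plus R1881 agonist added to MDA-kb2 AR-luc cells, incubated 16 h at 37C. Luciferase reporter luminescence quantified, with multiplexed CellTiter-Fluor readout for cell viability.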

[10] = target: Androgen receptor (Homo sapiens) (UniProt P10275); assay: qHTS assay to identify small molecule antagonists of the androgen receptor (AR) signaling pathway (AID 743035; active means well fitted inhibition curve with a large enough effect in the signal ratio in the repeat runs, not every such curve was filed as active; the % refers to the signal ratio)
Procedure, shortened: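 R1881 agonist challenge of a HEK293 UAS-beta-lactamase AR reporter line in the presence of compound (16 h, 37C); signal taken as FRET fluorescence after 2 h with LiveBLAzer B/G substrate at room temperature.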
On the % scale 0 is the no-effect control and ±100 the full control effect.

Androgen receptor (Homo sapiens), sequence (P10275 whole entry, looked up): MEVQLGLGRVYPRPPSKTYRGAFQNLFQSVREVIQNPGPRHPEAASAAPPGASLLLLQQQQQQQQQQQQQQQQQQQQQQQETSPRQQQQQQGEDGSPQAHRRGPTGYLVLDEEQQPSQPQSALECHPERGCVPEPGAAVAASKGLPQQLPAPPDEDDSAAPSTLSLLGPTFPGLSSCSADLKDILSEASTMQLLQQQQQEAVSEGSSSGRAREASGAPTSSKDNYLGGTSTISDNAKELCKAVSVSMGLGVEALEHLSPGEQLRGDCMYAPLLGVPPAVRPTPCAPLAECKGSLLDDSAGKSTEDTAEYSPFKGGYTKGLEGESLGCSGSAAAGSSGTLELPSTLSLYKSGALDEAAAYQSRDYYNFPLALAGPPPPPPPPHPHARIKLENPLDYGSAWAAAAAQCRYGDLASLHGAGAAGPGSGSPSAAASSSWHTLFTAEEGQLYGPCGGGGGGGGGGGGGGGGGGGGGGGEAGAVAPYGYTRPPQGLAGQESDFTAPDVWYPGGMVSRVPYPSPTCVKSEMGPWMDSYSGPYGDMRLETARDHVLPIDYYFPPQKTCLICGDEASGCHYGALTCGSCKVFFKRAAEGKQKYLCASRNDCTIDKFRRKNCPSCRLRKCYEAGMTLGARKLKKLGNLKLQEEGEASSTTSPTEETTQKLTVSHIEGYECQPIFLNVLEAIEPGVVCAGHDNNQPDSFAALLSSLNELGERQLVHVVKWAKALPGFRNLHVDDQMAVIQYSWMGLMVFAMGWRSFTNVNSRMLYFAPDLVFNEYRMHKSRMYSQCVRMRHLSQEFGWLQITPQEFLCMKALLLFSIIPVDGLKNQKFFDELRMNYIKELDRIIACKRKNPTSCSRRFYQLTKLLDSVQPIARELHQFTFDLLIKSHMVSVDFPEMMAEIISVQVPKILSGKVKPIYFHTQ

CC(C)OC(=O)CCC(=O)OC(C)C
inactive: outcome [1] | Potency [2] | Potency [3] | Potency [4] | outcome [5] | Potency [6] | Potency [7]

CC(C)CO
inactive: outcome [1] | Potency [2] | Potency [3] | Potency [4] | outcome [5] | Potency [6] | Potency [7]

CCCC(=O)OC/C=C(\C)CCC=C(C)C
inactive: outcome [1] | Potency [2] | Potency [3] | Potency [4] | outcome [5]

NCCOCCN
inactive: outcome [1] | Potency [2] | Potency [3] | Potency [4] | outcome [5]

CCCCOC(=O)C(C)O (stereo not drawn)
inactive: outcome [1] | Potency [2] | Potency [3] | Potency [4] | outcome [5] | Potency [6] | Potency [7]

COS(=O)(=O)O
inactive: outcome [1] | Potency [2] | Potency [3] | Potency [4] | outcome [5] | Potency [6] | Potency [7]

O=C(O)CSCC(=O)NC1CCSC1=O (stereo not drawn)
inactive: outcome [1] | Potency [2] | Potency [3] | Potency [4] | outcome [5] | outcome [8] | Potency [6] | outcome [9] | Potency [7]

CCOc1cccc(N)c1
inactive: outcome [1] | Potency [2] | Potency [3] | Potency [4] | outcome [5] | Potency [6]

O=[N+]([O-])c1c(Cl)cc(Cl)cc1Cl
inactive: outcome [1] | Potency [2] | Potency [3] | Potency [4] | outcome [5]

CCNC(=O)NCc1cccc(Cl)c1
inactive: outcome [1] | Potency [2] | Potency [3] | Potency [4] | outcome [5] | Potency [6]

Cn1nnc2c(C(N)=O)ncn2c1=O
inactive: outcome [1] | Potency [2] | Potency [3] | Potency [4] | outcome [5] | Potency [6]

CC(=O)O[Si](C)(OC(C)=O)OC(C)=O
inactive: outcome [1] | Potency [2] | Potency [3] | Potency [4] | outcome [5] | Potency [6]

CCCc1ccc(O)cc1
inactive: outcome [1] | Potency [2] | Potency [3] | Potency [4] | outcome [5] | Potency [6] | Potency [7]

Cc1c(Cl)cccc1Cl
inactive: outcome [1] | Potency [2] | Potency [3] | Potency [4] | outcome [5] | Potency [6]

OC[C@H]1O[C@@H](O[C@@H]2[C@@H](CO)O[C@](O)(CO)[C@H]2O)[C@H](O)[C@@H](O)[C@H]1O
inactive: outcome [1] | Potency [2] | Potency [3] | Potency [4] | outcome [5] | outcome [8] | outcome [9] | Potency [7]

CC(S)C(C)S (stereo not drawn)
inactive: outcome [1] | Potency [2] | Potency [3] | Potency [4] | outcome [5] | outcome [10] | outcome [8] | Potency [6] | outcome [9] | Potency [7]

CCCCC1CCC(O)CC1 (stereo not drawn)
inactive: outcome [1] | Potency [2] | Potency [3] | Potency [4] | outcome [5] | outcome [10] | outcome [8] | Potency [6] | outcome [9]

O=C1c2ccccc2C(=O)c2cc(Cl)ccc21
inactive: viability change, negative = cytotoxic [1] -1.8% [at 7.04 µM] | activity change, negative = cytotoxicity [2] 8.37% [at 8.52 µM] | activity, negative = cytotoxicity [3] 3.55% [at 8.53 µM] | activity change, negative = cytotoxicity [4] 2.51% [at 8.55 µM] | activity change, negative = cytotoxicity [5] 5.05% [at 7.04 µM] | viability change, negative = cytotoxic [6] -1.61% [at 8.47 µM]

COc1ccc(CCO)cc1
inactive: outcome [1] | Potency [2] | Potency [3] | Potency [4] | outcome [5] | outcome [8] | Potency [6] | outcome [9]

CCCCSCCCC
inactive: outcome [1] | Potency [2] | Potency [3] | Potency [4] | outcome [5] | Potency [6] | Potency [7]

CCCCCc1cccc(=O)o1
inactive: outcome [1] | Potency [2] | Potency [3] | Potency [4] | outcome [5] | Potency [6] | Potency [7]

O=S(=O)(O)c1ccc2c(N=Nc3ccc(S(=O)(=O)O)c4ccccc34)c(O)c(S(=O)(=O)O)cc2c1
inactive: outcome [1] | Potency [2] | Potency [3] | activity change, negative = cytotoxicity [4] 0.0993% [at 8.55 µM] | outcome [5] | viability change, negative = cytotoxic [6] -3.01% [at 8.47 µM]
active: Potency [6] 22.1 µM

N[C@@H](CSCCCO)C(=O)O
inactive: outcome [1] | Potency [2] | Potency [3] | Potency [4] | outcome [5] | outcome [10] | outcome [8] | Potency [6] | outcome [9] | Potency [7]

CCOC(CN1CCN(CC(C)C(=O)c2ccccc2)CC1)c1ccccc1 (stereo not drawn)
active: Potency [2] 10.6 µM | Potency [3] 13.3 µM | Potency [4] 18.8 µM
inactive: outcome [1] | outcome [5]

CC(=O)O[C@@H]1CC2CCC1(C)C2(C)C (stereo partly drawn)
inactive: outcome [1] | Potency [2] | Potency [3] | Potency [4] | outcome [5] | outcome [10] | outcome [8] | Potency [6] | outcome [9] | Potency [7]

Cc1c(C(=O)c2c[nH]n(C)c2=O)ccc(S(C)(=O)=O)c1C1=NOCC1
inactive: outcome [1] | Potency [2] | Potency [3] | Potency [4] | outcome [5] | outcome [10] | outcome [9]

CC(=O)CC(=O)Nc1ccc(C)cc1C
inactive: outcome [1] | Potency [2] | Potency [3] | Potency [4] | outcome [5] | outcome [10] | outcome [8] | outcome [9] | Potency [7]

CC1(C)CC(OC(=O)CCCCCCCCC(=O)OC2CC(C)(C)NC(C)(C)C2)CC(C)(C)N1
inactive: outcome [1] | Potency [2] | Potency [3] | Potency [4] | outcome [5] | Potency [6]
